# In PubChem BioAssay AID485353 (National Center for Advancing Translational Sciences (NCATS), 2010):
# Hit rate of the full screen: of about 330,000 compounds, about 610 (0.18%) were called active. About 2% were inconclusive and are not listed. Calls come from the whole dose curve. The list comes from a sample in which actives are over-represented; it also holds similar structures and randomly drawn compounds. Where a call stands in place of a potency, no number is given.
# Experiment: qHTS of Yeast-based Assay for SARS-CoV PLP; note: nearly all actives have a fitted effect of over 55% in size
# Details: S. cerevisiae expressing SARS-CoV PLpro; Potency: growth rescue; series mostly up to 32.9 µM
# Potency is the fitted concentration of half-maximal effect.
SMILES,Potency,"activity, positive = growth rescue"
COC(=O)[C@]1(C)CCC[C@@]2(C)C3CC[C@]4(OC(C)=O)C[C@@]3(CCC21)CC4=NO (stereo not given in full),inactive,–
C/C(=N\NC(=O)c1ccoc1C)c1ccccc1O,inactive,–
O=C(COC(=O)Cc1ccccc1F)NNC(=O)c1ccc(Cl)cc1,inactive,–
COc1ccc(NC(=O)Cn2cc(C(=O)c3ccncc3)c(=O)c3cc(C)ccc32)cc1Cl,inactive,–
Nc1nonc1-n1nnc(C(=O)N/N=C\c2ccncc2)c1CN1CCCCC1,inactive,–
CC1(C)CN=C(N2CCN(c3ncnc4sc5c(c34)CCCC5)CC2)S1,inactive,–
O=C(CN1C(=O)NC2(CCCCCCC2)C1=O)NCc1ccc(F)cc1,inactive,–
Cc1cccc(C)c1NC1=NC(=S)N(c2ccc(N(C)C)cc2)C1(C)C,inactive,–
O=C(Cn1cnc2c(nnn2-c2ccccc2)c1=O)N1CCC(Cc2ccccc2)CC1,inactive,–
CSc1nsc(SCC(=O)Nc2cc(C(=O)O)ccc2C)n1,inactive,–
CCOC(=O)C1CCN(S(=O)(=O)c2c(C)noc2C)CC1,inactive,–
O=C(CN1C(=O)/C(=C/c2ccccc2F)Sc2ccccc21)NCc1cccnc1,inactive,–
C=CCNC(=O)/C(=C\c1cccc([N+](=O)[O-])c1)NC(=O)c1ccccc1,inactive,–
O=c1oc2ccccc2cc1-c1cn(-c2ccccc2)c(=S)[nH]1,inactive,–
COc1ccc(Br)cc1/C=N/NC(=O)c1cccc(S(=O)(=O)N2CCOCC2)c1,inactive,–
Cc1ccc(NC(=O)COc2ccc(-n3ccnc3)cc2)cc1Cl,inactive,–
S=c1[nH]nc(-c2cccs2)n1/N=C/c1cn(-c2ccccc2)nc1-c1ccc(Cl)cc1,inactive,–
COc1ccc(NC(=O)Nc2ccc3c(c2)C(=O)N([C@H](C)CO)C[C@H](C)[C@@H](CN(C)C(=O)Nc2ccc4c(c2)OCO4)O3)cc1,inactive,–
Nc1ccccc1SC(C[N+](=O)[O-])c1ccccc1 (stereo not given),inactive,–
COC(=O)c1ccc(NC(=O)CN(c2ccc(C)cc2)S(=O)(=O)c2c(C)n[nH]c2C)cc1,inactive,–
O=C(NC1CCN(C(=S)NCc2ccco2)CC1)c1ccc(F)cc1,inactive,–
C=CCn1c(C23CC4CC(CC(C4)C2)C3)n[nH]c1=S,11.2 µM (active),–
O=c1[nH]c2ccc(S(=O)(=O)N3CCCC3)cc2[nH]1,inactive,–
CC1CN(S(=O)(=O)c2ccccc2)C(C)CN1S(=O)(=O)c1ccccc1 (stereo not given),inactive,–

SMILES,Potency,"activity, positive = growth rescue"
O=C(NN1C(=O)C2CCCCC2C1=O)c1ccco1 (stereo not given),inactive,–
CCCCNS(=O)(=O)CCNCc1ccccc1OC,inactive,–
Nc1nonc1-n1nnc(C(=O)N/N=C/c2c[nH]c3ccccc23)c1-c1ccccc1,inactive,–
CCN1C(=O)[C@@H]2[C@@H](c3ccc(-c4ccccc4)cc3)N3CCCC[C@@]3(C(=O)OC)[C@@H]2C1=O,inactive,–
O=C(Oc1cccc(N2C(=O)C3C4c5ccccc5C(c5ccccc54)C3C2=O)c1)c1ccco1 (stereo not given),inactive,–
O.O.O.O=S(=O)([O-])OC[C@H]1O[C@@H](O[C@]2(COS(=O)(=O)[O-])O[C@H](OS(=O)(=O)[O-])[C@@H](OS(=O)(=O)[O-])[C@@H]2OS(=O)(=O)[O-])[C@H](OS(=O)(=O)[O-])[C@@H](OS(=O)(=O)[O-])[C@@H]1OS(=O)(=O)[O-].[Al],inactive,–
O=C(CSc1cccc2cccnc12)N/N=C/c1cccnc1,inactive,–
COc1cc(/C=N/NC(=O)c2ccoc2C)ccc1OCCN1CCCCC1,inactive,–
O=C(C(NS(=O)(=O)c1cccc2nsnc12)c1ccccc1)N1CCN(c2ccccc2)CC1 (stereo not given),inactive,–
COc1ccc(CCN2CC(C(=O)NCCN3CCNC3=O)CCC2=O)cc1 (stereo not given),inactive,–
CC(C)c1c(C(=O)N/N=C/c2ccc(-c3ccccc3)cc2)nnn1-c1nonc1N,inactive,–
O=C(Cn1cc(/C=N/NC(=O)c2cccc(C(F)(F)F)c2)c2ccccc21)Nc1ccc(F)cc1,inactive,–
CCCCC(=O)N(c1ccc(OC)cc1)C1C=CS(=O)(=O)C1 (stereo not given),inactive,–
CCN(CC)c1ccc(/C=N/NC(=O)c2cnccn2)c(O)c1,inactive,–
O=C(OCc1cn(-c2ccc(Cl)c(Cl)c2)nn1)c1ccccc1Cl,inactive,–
Cn1c(SCC(=O)NC2CCCCC2)nnc1-c1cc2ccccc2o1,10 µM (active),–
CCOC(=O)c1nn(-c2ccccc2F)c2nc(Nc3ccccc3)cc(=O)n12,inactive,–
CCCN(CC1COc2ccccc2O1)C(=S)Nc1ccc(C)cc1 (stereo not given),inactive,–
O=C(Nc1ccc(S(=O)(=O)N2CCCCC2)cc1)C1CC(=O)N(c2ccc(F)cc2)C1 (stereo not given),inactive,–
COc1ccc2ccccc2c1/C=N/NC(=O)c1cc(C)[nH]n1,inactive,–
O=C(CCN1C(=O)C2C3C=CC(C3)C2C1=O)Oc1ccc2ccccc2c1 (stereo not given),inactive,–
Cc1nc(-c2ccc(Cl)cc2)sc1C(=O)CBr,inactive,–
COc1ccc(Cl)cc1NC(=O)CCS(=O)(=O)c1cc2c(cc1C)NC(=O)CO2,inactive,–
COc1cc(N2CCCC2)c(OC)cc1/C=C(/C#N)c1cccc(Br)c1,inactive,–

SMILES,Potency,"activity, positive = growth rescue"
O=C(CSC(=S)N1CCOCC1)c1ccccc1,inactive,–
O=C(CCc1nnc(CCCCc2ccccc2)o1)NC(c1cccnc1)C(F)(F)F (stereo not given),inactive,–
CC(=O)NC(c1cccs1)c1cc(Br)c2cccnc2c1O (stereo not given),inactive,–
CC(C)c1c(C(=O)N/N=C/c2ccccc2C(=O)O)nnn1-c1nonc1N,5.01 µM (active),–
CN(CC(=O)Nc1ccc(S(=O)(=O)N2CCCC2)cc1)Cc1ccc(Cl)c(Cl)c1,inactive,–
CCN(C(=O)c1ccc(Br)cc1)c1ccccc1,inactive,–
CCC(=O)Nc1nc(OC)cc(OC)n1,inactive,–
COc1ccccc1C(=O)NN1C(=O)C2C3C=CC(O3)C2C1=O (stereo not given),inactive,–
COC(=O)c1scc(C)c1NC(=O)CSc1ccc(Cl)cc1,0.708 µM (active),–
CCn1c(=O)c(=O)n(CC)c2cc(N3CCCCC3)c(NC(=O)c3ccc(Cl)cc3)cc21,inactive,–
O=C(CCl)N(Cc1cccc([N+](=O)[O-])c1)c1cccc(Cl)c1,inactive,–
Cc1ccc(C(=O)COC(=O)CCN2C(=O)C3C4CC(C(Br)C4Br)C3C2=O)cc1 (stereo not given),12.6 µM (active),–
O=C(OCC1O[C@@H](OC(=O)c2cc(O)c(O)c(O)c2)[C@@H](OC(=O)c2cc(O)c(O)c(O)c2)[C@@H](OC(=O)c2cc(O)c(O)c(O)c2)[C@@H]1OC(=O)c1cc(O)c(O)c(O)c1)c1cc(O)c(O)c(O)c1 (stereo not given in full),5.62 µM (active),–
CCCN(CC1CC1)C(=S)NC(=O)c1ccccc1Br,inactive,–
CCc1ccccc1NC(=O)CN(C)S(=O)(=O)c1ccc2c(c1)c(=O)n(C)c(=O)n2C,inactive,–
COC(=O)c1ccc(C(NC(=O)OCc2ccccc2)/C(C)=C/[C@@H](C)C(=O)NCc2ccc(OC)c(OC)c2)cc1 (stereo not given in full),inactive,–
CC1(C(=O)OCC(=O)Nc2ncc(Cl)cc2Cl)CC1(Cl)Cl (stereo not given),inactive,–
O=C(CC1CCCCC1)NCc1ccco1,inactive,–
CCCCNC(=O)N(O)C1N(/N=C/c2ccccc2O)C(=S)SC1(C)C (stereo not given),inactive,–
Fc1ccc(CNCc2ccc(Br)cc2)cc1,inactive,–
COc1ccc(N(CCC#N)S(=O)(=O)c2ccc(Cl)cc2)cc1,inactive,–
O=C(NCCCn1ccnc1)C(=O)NCC1OCCN1S(=O)(=O)c1cc(F)ccc1F (stereo not given),inactive,–
Cc1ccccc1Cn1nc(C)c(NC(=O)C(F)(F)F)c1C,inactive,–
COC(=O)C1(C)NC(c2ccc(C)cc2)C2C(=O)N(c3ccc(F)cc3)C(=O)C21 (stereo not given),inactive,–

SMILES,Potency,"activity, positive = growth rescue"
COc1ccc(NC(=O)C(=O)NCC(c2ccco2)N2CCc3ccccc3C2)cc1 (stereo not given),inactive,–
CCOC(=O)c1c(N)sc2c1CCCC2=O,inactive,–
Cc1cc(OCCOc2cccc3cccnc23)c(C)cc1Cl,inactive,–
Cn1c(=O)c2c(SCC(=O)N3CCOCC3)nc(C3CC3)nc2n(C)c1=O,inactive,–
COc1cc(C2C(C(=O)OCCC#N)=C(C)NC3=C2S(=O)(=O)c2ccccc23)cc(OC)c1OC (stereo not given),inactive,–
COC(=O)c1ccc(/C=N/OCC(=O)Nc2cc(F)ccc2F)cc1,inactive,–
O=C(CNC(=O)C12CC3CC(CC(C3)C1)C2)OCC(=O)N1CCCCC1,inactive,–
Cc1cc(C)c2nc3nc(C)cc(C)c3c(N)c2c1,inactive,–
CCc1ccc(-c2nn(-c3ccccc3)cc2CSC(=N)N)cc1,inactive,–
COc1cccc(CNC(=O)CN(C)S(=O)(=O)c2ccc3c(c2)c(=O)n(C)c(=O)n3C)c1,3.55 µM (active),–
O=c1c(Cl)c(NCc2ccc(F)cc2Cl)cnn1C12CC3CC(CC(C3)C1)C2,inactive,–
CCCCCOc1ccc(/C=C/C(=O)NCCc2nc3ccccc3[nH]2)cc1OC,inactive,–
COC(=O)CCc1sc(Nc2ccc(Br)cc2)nc1-c1ccc(OC)cc1,inactive,–
CN(C(=O)COC(=O)CCCc1c[nH]c2ccccc12)c1c(N)n(Cc2ccccc2)c(=O)[nH]c1=O,–,2.28% [at 6.58 µM] (inactive)
COc1ccc(CCNC(=O)COC(=O)c2ncc(Cl)c(Cl)c2Cl)cc1OC,inactive,–
Cc1ccc(N2C(=O)S/C(=C/c3cn(C)c4ccccc34)C2=O)cc1,inactive,–
CC(NC(=S)Nc1ccccc1)C1COc2ccccc2O1 (stereo not given),10 µM (active),–
Cc1c2cnn(-c3ccccc3)c(=O)c2c(C)n1CCCC(=O)N1CCN(C)CC1,inactive,–
CC1CCCCC1NC(=O)/C(C#N)=C/C=C/c1ccccc1[N+](=O)[O-] (stereo not given),inactive,–
CC1CCC(NC(=O)CN(C)S(=O)(=O)c2ccc3c(c2)c(=O)n(C)c(=O)n3C)CC1 (stereo not given),inactive,–
Nc1nonc1-n1nnc(C(=O)N/N=C/c2cc(Br)ccc2O)c1CSC1=NCCS1,4.47 µM (active),–
COc1ccc(-c2[nH]ncc2/C=N/NC(=O)c2cc(Br)ccc2O)c(OC)c1,inactive,–
N#Cc1ccc(-c2nc3cc(C#N)c(C#N)cc3nc2-c2ccccc2)cc1C#N,inactive,–
